What is called Inhibition is the drop in the measured response relative to a control, in per cent. Read a high Inhibition as a strong effect.

One assay has as its system Plasmodium falciparum. Kind of assay: GSK_TCMDC: Inhibition of Plasmodium falciparum Dd2 in whole red blood cells, using parasite LDH activity as an index of growth. Test compounds present at 2uM. The class given is functional.
Regarding `CS(=O)(=O)CCN(CCS(C)(=O)=O)Cc1ccc(-c2ccc3ncnc(Nc4ccc(OCc5cccc(F)c5)c(Cl)c4)c3c2)o1.Cc1ccc(S(=O)(=O)O)cc1`, the Inhibition amounted to 27%.
`Cn1nccc1C(=O)NCCNCc1ccc(-c2cccc(-c3nc4cc(F)ccc4[nH]3)c2)cc1.O=C(O)C(F)(F)F` returned an Inhibition of 98%.
Same read-out and setting: then `Cc1cnc(CNCc2ccc(S(=O)(=O)Nc3ccc(Oc4cccc(Cl)c4)cc3)cc2)cn1.O=C(O)C(F)(F)F`, with 0%; and `COC(=O)c1ccc(Nc2nccc(Nc3ccc(Oc4ccccc4)cc3)n2)cc1.Cl`, with 15%.
The compound `N#CN1CC[C@H](CS(=O)(=O)c2cccc(Br)c2)C1` returned an Inhibition of 74%.
On the same count and under the same terms, then `FC(F)(F)c1ccc2[nH]c(-c3ccc(-c4ccc(CNCC5CCCO5)cc4)cc3)nc2c1.O=C(O)C(F)(F)F` (configuration not stated), with 100%.
Still for that read-out and setting: as for `CN1CCC(C(=O)Nc2cccc(-c3ccc(-c4nc5cc(C(F)(F)F)ccc5[nH]4)cc3)c2)CC1`, the figure is 99%.

The next assay relates to HepG2. Nature of the assay: GSK_TCMDC: Percent inhibition of human HepG2 cell line. Test compounds present at 10uM. The assay is classed as functional.
In turn, `O=C(O)C(F)(F)F.Oc1ccc(CCCNc2nc(NCc3ccccc3-c3ccccc3)nc(N3CCNCC3)n2)cc1` gave an Inhibition of 39%.
For the compound `COc1cc2c(cc1S(=O)(=O)c1ccc(OCc3ccc(Cl)cc3)cc1)CCN(Cc1ccc(NC(C)=O)s1)CC2`, the Inhibition came out at 3%.
As for `O=C(NCCCCCN1CCC(c2c[nH]c3ccccc23)CC1)Nc1ccc(I)c(Cl)c1`, the Inhibition was found to be 88%.
`CC(C)CN(Cc1c(O)ccc2[nH]c(-c3ccc(F)cc3F)nc12)CC(C)C` showed an Inhibition of 11%.
The compound `COc1cc(NC(=O)c2ccc(-c3ccc(C(C)=O)cc3)s2)ccc1OCCN1CCCC1` came in with an Inhibition of 31%.
`CCCCCCOc1ccc(C(=O)N(Cc2ccccc2)c2c(-c3ccccc3)nc3cc(C)ccn23)cc1` had an Inhibition of 0%.
Compound `c1ccc(Oc2ccc(Nc3ccnc(Nc4cccc(CNCCCN5CCOCC5)c4)n3)cc2)cc1` displayed an Inhibition of 0%.
Turning to `CC1(C)C2C=C(CN3CCC(NC(=O)Nc4ccc(Cl)c(Cl)c4)CC3)C1CC2` (configuration not stated), the Inhibition came out at 28%.
In the case of `COc1ccc(NC(=O)[C@H](CC(C)C)Nc2ccnc(NCCc3ccc(F)cc3)n2)cc1.O=C(O)C(F)(F)F`, the Inhibition is listed as 0%.
As for `Cl.O=C(/C=C/c1ccc(Cl)cc1)Nc1ccc2nc(CN3CCCC3)ccc2c1`, the Inhibition is listed as 47%.
Consider `O=C(Nc1ccc(OC2CCN(Cc3ccccc3)CC2)c(Cl)c1)c1cccs1.O=C(O)C(F)(F)F`, for which the Inhibition came to 2%.
Turning to `Cc1cc(N2CCN(C3CCCCC3)CC2)nc2cccc(O)c12`, the Inhibition is 12%.
For `NCC(NC(=O)c1ccc(-c2c[nH]c3ncccc23)s1)c1ccccc1.O=CO` (configuration not stated), the Inhibition stood at 52%.
For `Cc1cc(CN2C(=O)C(c3ccccc3)(c3ccccc3)N=C2N)c(C(F)(F)F)o1`, the Inhibition worked out at 11%.
`Cc1cccc(C(=O)NC(NC(=S)Nc2ccc([N+](=O)[O-])cc2)C(Cl)(Cl)Cl)c1` (configuration not stated): the Inhibition turned out to be 14%.
Take `COc1ccc(OC)c(NC(=O)CSc2nc(-c3ccccc3Cl)ns2)c1`: the Inhibition turned out to be 0%.
Regarding `CN1CCN(CCCN(Cc2ccc(-c3ccc(CNC4CCCC4)cc3)cc2)C(=O)CCC2CCCC2)CC1.O=C(O)C(F)(F)F`, the Inhibition amounted to 92%.
The same measure, in the same setting: as for `Cc1ccccc1C1CCN(C2CCC(NC(=O)/C=C/c3ccccc3C(F)(F)F)CC2)CC1` (configuration not stated), the figure is 63%; as for `CC(=O)Nc1ccc(CNC2Cc3ccc(-c4ccc(Cl)c(Cl)c4)cc3C2)cc1` (configuration not stated), 49%.
Turning to `CN(C)Cc1cccc(-c2cc3c(-c4cnn(C)c4)c(Cl)cnc3[nH]2)c1`, the Inhibition is given as 75%.
`Clc1cc(Nc2ccnc3ccc(Br)cc23)ccc1Oc1ccc(Cl)c2ccccc12` came in with an Inhibition of 6%.
For the compound `Cc1cc(-c2ccc(CN3Cc4ccccc4C3)cc2)ccc1S(=O)(=O)NCCN1CCCC1.O=C(O)C(F)(F)F`, the Inhibition was determined as 49%.
`CCc1ccc(C2CCN(CCCCNC(=O)c3ccc(-c4ccc(C(F)(F)F)cc4)cc3)CC2)c(OCCO)c1.Cl` yielded an Inhibition of 82%.
On the same count and under the same terms, as for `O=S(=O)(c1cc(Cl)sc1Cl)N(CCC(O)(C(F)(F)F)C(F)(F)F)Cc1cccc(O)c1`, the figure is 0%; as for `N#Cc1c(-c2ccccc2)cn2c1[nH]c(=O)c1ccccc12`, 0%.
Compound `COc1ccc2nccc([C@@H](O)CN3CCC(NCc4nc5c(C#N)cccc5[nH]4)CC3)c2c1.O=C(O)C(=O)O` gave an Inhibition of 0%.
`O=C(O)C(F)(F)F.Oc1ccc(CCNc2nc(NCCCOc3cccc(CN4CCCCC4)c3Cl)nc(N3CCNCC3)n2)cc1` displayed an Inhibition of 26%.
In turn, `Oc1ccc2ccccc2c1CNCC1CCCCC1` came in with an Inhibition of 0%.
Turning to `O=C(Nc1cccc(OC2CCN(Cc3ccccc3)CC2)c1)Nc1cccc([N+](=O)[O-])c1.O=C(O)C(F)(F)F`, the Inhibition amounted to 10%.
Compound `Cl.O=C(Nc1ccc2c(c1)CCNCC2)c1ccc(-c2ccc(Cl)cc2)cc1` yielded an Inhibition of 71%.
Consider `COc1ccc2ncc(C#N)c(CCN3CCC(NCc4ccc5c(c4)NC(=O)CO5)CC3)c2c1.Cl`, for which the Inhibition was determined as 25%.
`CCOC(=O)N/N=C/[C@H](CCc1ccccc1)NC(=O)[C@H](CC(C)C)NC(=O)c1cc2cccc(OC)c2o1`: the Inhibition was determined as 3%.
`Cc1c2c(nn1-c1ccccc1)C(c1ccccc1)N(c1ccccc1)C2=O` (configuration not stated) registered an Inhibition of 42%.
The compound `CS(=O)(=O)CCN(CCS(C)(=O)=O)Cc1ccc(-c2ccc3ncnc(Nc4ccc(OCc5cccc(F)c5)c(Cl)c4)c3c2)o1.Cc1ccc(S(=O)(=O)O)cc1` registered an Inhibition of 0%.
In turn, `Cn1nccc1C(=O)NCCNCc1ccc(-c2cccc(-c3nc4cc(F)ccc4[nH]3)c2)cc1.O=C(O)C(F)(F)F` gave an Inhibition of 37%.
Compound `Cc1cnc(CNCc2ccc(S(=O)(=O)Nc3ccc(Oc4cccc(Cl)c4)cc3)cc2)cn1.O=C(O)C(F)(F)F` gave an Inhibition of 4%.
In the case of `COC(=O)c1ccc(Nc2nccc(Nc3ccc(Oc4ccccc4)cc3)n2)cc1.Cl`, the Inhibition is 0%.
The same measure, in the same setting: then `N#CN1CC[C@H](CS(=O)(=O)c2cccc(Br)c2)C1`, with 8%; and `FC(F)(F)c1ccc2[nH]c(-c3ccc(-c4ccc(CNCC5CCCO5)cc4)cc3)nc2c1.O=C(O)C(F)(F)F` (configuration not stated), with 33%; and `CN1CCC(C(=O)Nc2cccc(-c3ccc(-c4nc5cc(C(F)(F)F)ccc5[nH]4)cc3)c2)CC1`, with 38%.
